# This is a sample that favours compounds with a hit; in the whole collection about 3.6% have one here.
# NadD inh = blocks S. aureus nicotinate mononucleotide adenylyltransferase; purified NadD enzyme, colorimetric absorbance read-out; 360,000 compounds, 0.78% hits; inhibition, % at 20 µM; AID 602399; in the data active means inhibition above about 26%
# NRP1-CendR mod = alters CendR peptide binding to human NRP-1; O14786; FAM-RPARPAR peptide binding to NRP-1, fluorescence polarization; inhibition, % at 25 µM; 360,000 compounds, 0.85% hits; AID 602438;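 active means inhibition or corrected inhibition above about 18%, plus a signal ratio from 0.5 to 1.5, limit read from the data, passing the limit was not always enough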
# CRFBP-R2 block = blocks CRF-induced signaling of the CRF-BP/CRF-R2 complex; 350,000 compounds, 0.59% hits; inhibition, % at 11.8 µM; HEK293 CRF-R2/CRF-BP, CRF-induced calcium fluorescence;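 active means inhibition of the ligand-induced calcium signal above about 50% at the single tested concentration, limit read from the data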
# Myeloid diff 2 = promotes myeloid progenitor differentiation | ER-HoxA9 myeloid progenitors, lysozyme-GFP differentiation, flow cytometry | calls only at 10 µM | 360,000 compounds, 1% hits | AID 624256;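 active means normalized GFP-positive differentiation at or above the plate's own cutoff, the solvent-only control mean plus 3 SD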;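 further: cells exposed to compound for four days before flow analysis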
# FAS TE block = FAS thioesterase (human) inhibition. inhibition, % at 15 µM. 360,000 compounds, 0.67% hits. recombinant FAS-TE, OMFH fluorogenic substrate, fluorescence endpoint. AID 602261. P49327;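 active means compounds whose normalised, plate-corrected inhibition of enzyme fluorescence in the single-dose primary screen is 50% or more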;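 further: 0% = DMSO with enzyme and 100% = substrate without enzyme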
# Target sequence (P49327 whole entry, looked up): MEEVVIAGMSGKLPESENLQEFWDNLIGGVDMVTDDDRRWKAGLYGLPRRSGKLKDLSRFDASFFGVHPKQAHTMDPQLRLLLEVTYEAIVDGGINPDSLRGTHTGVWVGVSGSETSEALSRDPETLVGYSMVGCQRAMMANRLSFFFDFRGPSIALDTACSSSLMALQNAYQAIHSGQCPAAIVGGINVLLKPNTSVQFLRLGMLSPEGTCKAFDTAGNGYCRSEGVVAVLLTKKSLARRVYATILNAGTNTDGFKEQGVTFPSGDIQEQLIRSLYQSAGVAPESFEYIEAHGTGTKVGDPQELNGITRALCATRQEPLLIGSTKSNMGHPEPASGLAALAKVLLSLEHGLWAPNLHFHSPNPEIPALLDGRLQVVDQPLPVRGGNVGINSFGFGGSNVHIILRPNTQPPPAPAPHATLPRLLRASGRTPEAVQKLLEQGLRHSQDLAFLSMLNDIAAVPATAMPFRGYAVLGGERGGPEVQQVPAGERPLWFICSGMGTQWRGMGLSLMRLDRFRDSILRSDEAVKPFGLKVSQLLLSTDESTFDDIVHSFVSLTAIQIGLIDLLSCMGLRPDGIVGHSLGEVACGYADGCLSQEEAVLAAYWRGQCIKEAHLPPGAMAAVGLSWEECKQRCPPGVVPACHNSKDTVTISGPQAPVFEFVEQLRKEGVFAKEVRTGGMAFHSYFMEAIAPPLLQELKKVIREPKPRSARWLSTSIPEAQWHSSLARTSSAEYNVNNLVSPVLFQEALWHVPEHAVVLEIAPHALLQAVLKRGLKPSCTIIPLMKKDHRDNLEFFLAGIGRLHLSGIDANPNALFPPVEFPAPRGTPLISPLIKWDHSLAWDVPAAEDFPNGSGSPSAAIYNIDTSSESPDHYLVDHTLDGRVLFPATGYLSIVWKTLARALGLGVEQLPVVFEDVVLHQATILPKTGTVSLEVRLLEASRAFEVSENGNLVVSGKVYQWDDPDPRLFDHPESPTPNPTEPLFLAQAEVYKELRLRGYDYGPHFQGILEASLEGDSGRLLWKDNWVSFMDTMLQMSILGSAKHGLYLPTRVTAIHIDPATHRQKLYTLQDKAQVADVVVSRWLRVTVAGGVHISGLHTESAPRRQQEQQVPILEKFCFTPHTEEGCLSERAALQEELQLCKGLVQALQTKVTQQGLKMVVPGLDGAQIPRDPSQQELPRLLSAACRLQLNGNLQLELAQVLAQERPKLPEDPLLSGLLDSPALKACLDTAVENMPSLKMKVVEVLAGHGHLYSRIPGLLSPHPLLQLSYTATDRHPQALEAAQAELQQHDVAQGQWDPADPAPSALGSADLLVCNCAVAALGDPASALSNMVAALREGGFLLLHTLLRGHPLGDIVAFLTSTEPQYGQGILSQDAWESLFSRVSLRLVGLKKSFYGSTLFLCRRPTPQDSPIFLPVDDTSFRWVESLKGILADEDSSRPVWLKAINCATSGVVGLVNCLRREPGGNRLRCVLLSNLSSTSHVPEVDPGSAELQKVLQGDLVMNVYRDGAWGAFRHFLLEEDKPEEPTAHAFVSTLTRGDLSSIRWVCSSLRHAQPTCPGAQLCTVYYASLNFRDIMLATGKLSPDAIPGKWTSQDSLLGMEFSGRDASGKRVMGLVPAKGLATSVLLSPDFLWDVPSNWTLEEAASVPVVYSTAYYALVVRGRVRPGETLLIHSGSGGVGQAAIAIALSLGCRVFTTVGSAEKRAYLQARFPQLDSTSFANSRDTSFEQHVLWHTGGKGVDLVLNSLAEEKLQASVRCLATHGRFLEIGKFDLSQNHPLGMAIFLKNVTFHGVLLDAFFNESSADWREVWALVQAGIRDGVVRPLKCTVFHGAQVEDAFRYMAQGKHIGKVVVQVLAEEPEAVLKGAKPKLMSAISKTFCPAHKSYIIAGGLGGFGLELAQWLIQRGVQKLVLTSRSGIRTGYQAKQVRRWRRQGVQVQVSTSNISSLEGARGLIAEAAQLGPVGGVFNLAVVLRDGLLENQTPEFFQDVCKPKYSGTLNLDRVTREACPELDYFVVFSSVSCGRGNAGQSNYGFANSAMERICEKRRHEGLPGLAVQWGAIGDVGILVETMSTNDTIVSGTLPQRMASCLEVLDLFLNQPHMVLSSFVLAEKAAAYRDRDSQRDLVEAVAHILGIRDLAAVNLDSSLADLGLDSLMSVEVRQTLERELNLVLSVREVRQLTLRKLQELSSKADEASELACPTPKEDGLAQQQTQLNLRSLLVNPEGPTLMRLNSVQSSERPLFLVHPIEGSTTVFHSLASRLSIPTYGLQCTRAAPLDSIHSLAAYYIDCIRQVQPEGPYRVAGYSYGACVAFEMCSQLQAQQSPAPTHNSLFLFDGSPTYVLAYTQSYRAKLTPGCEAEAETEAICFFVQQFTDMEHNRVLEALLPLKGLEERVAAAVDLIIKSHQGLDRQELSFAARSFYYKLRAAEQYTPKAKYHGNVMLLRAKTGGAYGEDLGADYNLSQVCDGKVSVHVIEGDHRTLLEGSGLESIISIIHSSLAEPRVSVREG
# An asterisk follows results filed as active; i = inactive; ? = inconclusive; · = not tested or not shown; + = active, no number.
SMILES,NadD inh,NRP1-CendR mod,CRFBP-R2 block,Myeloid diff 2,FAS TE block
Cc1cn(CC(=O)N2CCN(c3ccccn3)CC2)c(=O)[nH]c1=O,-4,-7,96*,i,-9
CCN1CCN(C(C(=O)NC2CCCCC2)c2cc3ccccc3o2)CC1 (stereo not drawn),-1,10,·,i,-9
Cc1ccc(C(=O)COC(=O)CCN2C(=O)C3C4C=CC(C5CC45)C3C2=O)cc1 (stereo not drawn),-12,-7,91*,i,6
CCCN1C(=O)/C(=C/c2c(NCCCOCC)nc3c(C)cccn3c2=O)SC1=S,-1,-120,-173,+,-88
CCC(=O)Nc1ccc(NC(=O)c2oc3ccccc3c2C)cc1,-11,6,98*,i,1
Cc1ccc(C)c(Nc2nc3c(S(=O)(=O)c4ccccc4)nnn3c3ccccc23)c1,19,-3,9,i,5
O=C(NCc1ccncc1)c1csc([C@@H]2O[C@H](CO)[C@@H](O)[C@H]2O)n1,0,-8,·,i,-7
Cc1ccccc1S(=O)(=O)NC(=O)C1(C)CCN1C(=O)c1cccc(F)c1 (stereo not drawn),2,6,·,i,-7
COc1ccc(OC)c2c1CCC2=O,-3,30*,4,i,-6
C=CCOc1ccc(C2C(C(=O)c3ccco3)=C(O)C(=O)N2c2nnc(C)s2)cc1 (stereo not drawn),15,-24,83*,i,-5
CC(=O)c1ccc(Nc2nc(N3CCOCC3)nc(N3CCOCC3)n2)cc1,0,5,4,i,-1
CCO[C@@H]1OC(C(=O)N2CCOCC2)=C[C@H](C2CCCCC2)[C@H]1CCCO,0,-4,8,+,-14
O=C(O)CSCC(=O)Nc1ccccc1SCCS(=O)(=O)c1ccc(Cl)cc1,-6,7,4,+,-6
Cc1ccc(-n2c(C)nc3c(cnn3-c3ccccc3Cl)c2=O)cc1C,-6,-2,1,i,-1
CC(C)CC(C(=O)Nn1cnnc1)N1C(=O)c2ccccc2C1=O (stereo not drawn),-4,-3,59*,i,-9
O=C(CN1C(=O)NC2(CCCCCC2)C1=O)Nc1ccc(OC(F)(F)F)cc1,-1,27*,-31,i,-2
Cc1ccc(C)c(NC(=O)COC(=O)c2ccc(S(=O)(=O)N3CCCC3)cc2)c1,4,-4,11,i,-6
Cc1sc2ncnc(NCC(c3ccco3)N3CCCC3)c2c1C (stereo not drawn),-4,-4,-3,i,0
CC[N+]1=C(C)C(C)(C)c2cc(C)ccc21,-1,-50,-23,+,-6
CCCCC1=CC2=CC(=O)C(C)(OC(=O)CC)C(=O)C2=CN1c1cccc(C#N)c1 (stereo not drawn),5,6,-5,i,-1
C/C=C(\C)C(=O)N1CCC(C(=O)c2ccccc2)CC1,-1,11,9,i,-4
COc1ccc(COc2ccc3c(C)cc(=O)oc3c2)cc1,-6,2,6,i,29
CCc1ccccc1-n1ncc(C(=O)Nc2ccccc2OC)c1C,-2,1,9,i,10
CCc1ccc(/C=C2/SC(=S)N(CCC(=O)Nc3cccc(C(=O)O)c3)C2=O)cc1,24,-82,19,?,8
CC(=O)c1ccc(NC(=S)NCC(c2ccco2)N2CCCC2)cc1 (stereo not drawn),-4,9,6,+,-2
SMILES,NadD inh,NRP1-CendR mod,CRFBP-R2 block,Myeloid diff 2,FAS TE block
CC(=O)c1ccc2cccc3c2c1N=CN3C,3,-11,-5,+,-13
CCN(c1ccccc1)S(=O)(=O)c1cc(NC(=O)CSc2n[nH]c(=O)[nH]c2=O)ccc1Cl,5,-21,111*,i,-2
O=C(O)c1cc(N2N=C(C(F)(F)F)/C(=C/C=C/c3ccco3)C2=O)ccc1Cl,42*,-110,4,i,5
C[C@H](CO)N1C[C@H](C)[C@@H](CN(C)C(=O)Nc2ccc(F)cc2)Oc2ccc(NS(C)(=O)=O)cc2C1=O,4,-10,4,+,-12
COc1ccc2[nH]cc(CCn3ccc(=O)c(C)c3C)c2c1,-13,-2,1,i,-6
CC(=NN(Cc1ccccc1)c1ccccc1)c1ccccc1,3,22*,7,i,22
NC(=O)C1CCCN1 (stereo not drawn),-1,22*,0,i,-8
CCOc1ccc(N2CC(C(=O)NC3CCCC3)CC2=O)cc1 (stereo not drawn),-3,2,8,i,-2
Cc1cc(C)c(C(=O)COC(=O)C2CCN(c3ccc(C(F)(F)F)cn3)CC2)c(C)c1,3,-1,2,i,33
Cc1c(O)ccc(/C(Cc2ccc3ccccc3n2)=N\N)c1O,18,-32,-18,+,0
CCOC(=O)C1=C(C)NC(=O)NC1c1ccc(N2CCC(c3ccccc3)=N2)cc1 (stereo not drawn),1,-126,2,+,0
OC(c1ccc(F)c(F)c1)c1nc(-c2cnc3ccccc3c2)cs1 (stereo not drawn),-4,0,·,i,19
Cc1ccccc1Cn1c(C)c(C(=O)N(C)Cc2ccc(F)cc2)sc1=O,6,0,·,i,0
CN(C)S(=O)(=O)c1ccc(Cl)c(C(=O)Nc2ccc(S(=O)(=O)N3CCOCC3)cc2)c1,-3,-13,1,i,4
COn1c(=O)c(-c2cccs2)[n+]([O-])c2ccccc21,-6,1,-3,i,-3
COc1cc(/C=C/c2sc3ccccc3[n+]2CCCS(=O)(=O)[O-])ccc1O,-1,-190,-14,i,4
Cc1ccn2cc(CSc3ccccc3N)nc2c1,0,-2,61*,i,-6
CCS(=O)(=O)C1=NN2C(=N)/C(=C\c3ccc(OCCOc4cccc(OC)c4)c(OC)c3)C(=O)N=C2S1,18,-43,53*,i,5
CCN(CC)C(=O)Cn1cc(C(=O)C(=O)N2CCN(c3ccccc3)CC2)c2ccccc21,-3,25*,0,i,-1
COc1ccccc1S(=O)(=O)N1CCn2cccc2C1C (stereo not drawn),-5,-6,103*,i,-4
N#CCCN1CCN(CCC#N)C1=S,2,5,13,i,-8
Cc1cc(/C=N/NC(=O)Cn2c3ccccc3c(=O)c3ccccc32)c(C)n1-c1ccccc1,45*,-2,32,i,23
CCc1ccccc1NC(=O)NC(C)c1ccc2c(c1)OCO2 (stereo not drawn),-5,-11,61*,i,0
